PubChem BioAssay (NCI)
The panel holds about 83,000 compounds, 20% with a hit somewhere; the sample as a whole holds those more often.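 The test compound was applied at a single concentration to cells in 96-well plates for 48 hours, and percent growth was recorded.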 The source made the active and inactive calls. Rule for the calls: active = growth percent below 10; inactive = the rest.

Assays:
Assay in all cases: NCI-60 one-dose screen, 48 h (100 = growth as untreated, 0 = no growth, -100 = all killed)
Details in all cases: 10 µM unless noted
[1] = tested on: NCI-H23 lung
[2] = tested on: NCI-H226 lung
[3] = tested on: NCI-H322M lung
[4] = tested on: HOP-62 NSCLC
[5] = tested on: NCI-H460 lung
[6] = tested on: HOP-92 NSCLC
[7] = tested on: NCI-H522 lung
[8] = tested on: A549/ATCC NSCLC
[9] = tested on: 786-0 renal
[10] = tested on: COLO 205 colon

Measured: growth

NCCNc1nc(-c2ccccc2)nc2nc(-c3ccccc3)oc12
inactive: [1] 90.6% | [2] 86.1% | [3] 104% | [4] 85.6% | [5] 98.4% | [6] 55.1% | [7] 105% | [8] 93.6% | [9] 81% | [10] 87.4%

Cc1ccc(S(=O)(=O)Nc2ccc(-c3cc(-c4cccc(F)c4)c(C#N)c(N)n3)cc2)cc1
inactive: [1] 55.3% | [2] 36.7% | [3] 72.2% | [4] 53.1% | [5] 93.3% | [8] 33% | [9] 13.4% | [10] 23.9%
active: [6] -39.3% | [7] -71.4%

C/C(=N\NC(=O)C(C)SC(C)C(=O)N/N=C(\C)c1cccnc1)c1cccnc1 (stereo not given)
inactive: [1] 103% | [2] 106% | [3] 104% | [4] 106% | [5] 104% | [6] 114% | [7] 77.4% | [8] 108% | [9] 115% | [10] 107%

Cc1nc([P+](c2ccccc2)(c2ccccc2)c2ccccc2)c(Sc2sc(-c3ccccc3)nc2[P+](c2ccccc2)(c2ccccc2)c2ccccc2)o1
active: [1] 3.75% | [4] 9.57% | [5] 3.38% | [6] -18.9% | [7] 3.53% | [10] -43.4%
inactive: [2] 47.6% | [3] 28.2% | [8] 11.5% | [9] 20.2%

O=C1NC(c2ccc(Cl)c(Cl)c2)=C/C1=C\c1ccccc1
active: [9] 9.12%
inactive: [1] 84.8% | [2] 57.7% | [3] 79% | [4] 69.1% | [5] 18.6% | [6] 72.1% | [7] 79% | [8] 55.1% | [10] 65.2%

Oc1cccc2oc(=S)[nH]c12
inactive: [1] 104% | [2] 106% | [3] 128% | [4] 104% | [5] 116% | [6] 102% | [7] 101% | [8] 107% | [9] 106% | [10] 117%

COc1ccc(/C=C/C(=O)NCC(C)O)cc1 (stereo not given)
inactive: [1] 93.5% | [2] 91.5% | [3] 94.5% | [4] 89.1% | [5] 101% | [6] 101% | [7] 85% | [8] 83.2% | [9] 100% | [10] 104%

CSc1ccc(N(C)c2nc(C)nc3c2CCC3)cc1
active: [4] 2.72% | [5] 6.41% | [6] -17% | [7] -26.7% | [8] 6.42% | [10] -64.9%
inactive: [1] 16.7% | [2] 55.5% | [3] 57.4% | [9] 14.4%

C/C(=N\Nc1ccc2ccccc2n1)c1ccccn1
active: [2] 0.47% | [3] -12% | [4] 5.02% | [5] 0.889% | [6] -10.9% | [7] -16.4% | [8] 4.55% | [9] 6.89% | [10] 0.767%
inactive: [1] 23.3%

COc1cc(-c2cc3ncccc3c3nc(N)c4cccnc4c23)cc(OC)c1OC
active: [5] 3.55% | [10] -15.6%
inactive: [1] 24.5% | [2] 38.7% | [3] 44.3% | [4] 27.3% | [6] 41.2% | [7] 17.4% | [8] 12.7% | [9] 12.9%

COc1ccc(/C=C/C(=O)c2ccc([N+](=O)[O-])cc2)cc1
inactive: [1] 104% | [2] 102% | [3] 102% | [4] 104% | [5] 110% | [6] 87.7% | [7] 83.7% | [8] 100% | [9] 94.7% | [10] 114%

COc1ccc(C(=O)/C=C/c2cc(-c3cc(OC)c(OC)c(OC)c3)n[nH]2)cc1OC
inactive: [1] 71.2% | [2] 20.8% | [6] 42.8% | [8] 31.3%
active: [3] -42.4% | [4] -56.6% | [5] -17.4% | [7] -78.5% | [9] -34.7% | [10] -65.7%

COc1ccc2c(c1)c(-c1nc(-c3c[nH]c4ncccc34)cs1)cn2C
inactive: [1] 71.8% | [2] 80.6% | [3] 46.6% | [4] 90.4% | [5] 40.1% | [6] 60.7% | [7] 77.9% | [8] 81.7% | [9] 70.1% | [10] 83.7%

CCN(CC)C(=O)CCCCCn1c2ccccc2c2c3c(c4c5ccccc5[nH]c4c21)C(=O)N(O)C3=O
inactive: [1] 46.8% | [2] 69.9% | [3] 81.8% | [5] 53.1% | [6] 78.5% | [8] 87.2% | [9] 78.1%
active: [4] -26.4% | [7] -66.5% | [10] -7.19%

CCSc1ncnc2c1ncn2C1OC(CO)C(O)C1O (stereo not given)
inactive: [1] 24.6% | [2] 62.9% | [3] 42.6% | [4] 21.1% | [5] 14.9% | [6] 33% | [7] 19.5% | [8] 14.6% | [9] 24.1% | [10] 20.8%

O=C1C(=O)c2ccccc2C(O)=C1CCCc1ccc(C2CCCCC2)cc1
inactive: [1] 36.9% | [2] 47.1% | [3] 81.3% | [4] 44% | [6] 40.7% | [7] 54.7% | [8] 21.1% | [9] 30.8% | [10] 42.6%
active: [5] 7.15%

Cn1cc(-c2csc(-c3cn(CCCN4CCCCC4)c4ccc(F)cc34)n2)c2cccnc21
inactive: [1] 89.2% | [2] 91.6% | [3] 86.8% | [4] 99.3% | [5] 96.1% | [6] 49% | [7] 103% | [8] 92.2% | [9] 40.3% | [10] 98.9%

COc1ccc(-c2nc3ccccn3c2-c2nc3ccc(Cl)cc3[nH]2)cc1
inactive: [1] 98.3% | [2] 90.1% | [3] 103% | [4] 114% | [5] 98.8% | [6] 85% | [7] 73.9% | [8] 92.5% | [9] 97.6% | [10] 110%

O=C(NC(Cc1cn(Cc2ccccc2)cn1)C(=O)O)OCC1c2ccccc2-c2ccccc21 (stereo not given)
inactive: [1] 98.7% | [2] 102% | [3] 106% | [4] 101% | [5] 115% | [6] 107% | [7] 84.2% | [8] 104% | [9] 102% | [10] 110%

CCCCC[C@H]1C/C=C2/C(=O)C=C[C@@H]2C/C=C\CCCC(=O)O[C@@H](CCCCC)C/C=C2/C(=O)C=C[C@@H]2C/C=C\CCCC(=O)O1
active: [1] -72.7% | [2] -61.2% | [3] -85.7% | [4] -74.4% | [5] -54.7% | [6] -68.8% | [7] -81.7% | [8] -43.5% | [9] -86.8% | [10] -81.7%

CCOC(=O)C/C(=C\c1ccccc1)C(C)=O
inactive: [1] 104% | [2] 98.7% | [3] 114% | [4] 73.4% | [5] 112% | [6] 92.2% | [7] 76.7% | [8] 67.4% | [9] 101% | [10] 102%

COc1cc(C(=O)/C=C/c2cc(-c3ccc4c(c3)OCO4)n[nH]2)cc(OC)c1OC
active: [4] -22.7% | [5] -55.2%
inactive: [1] 24.5% | [2] 38.1% | [3] 19.3% | [6] 73% | [7] 17.4% | [8] 28.8% | [9] 12.8% | [10] 32.3%

Cn1cc(-c2nc(-c3c[nH]c4ncccc34)cs2)c2cc(Br)ccc21
inactive: [1] 93.5% | [2] 95.7% | [3] 76.4% | [4] 109% | [5] 81.7% | [6] 89.1% | [7] 86.5% | [8] 86.7% | [9] 80.6% | [10] 106%

COc1ccc(/C=C(\C#N)c2cc3ccccc3n2C(C)=O)cc1
inactive: [1] 88.3% | [2] 102% | [3] 94.6% | [4] 93.3% | [5] 92.4% | [6] 99.2% | [7] 70% | [8] 83.5% | [9] 96.9% | [10] 97.3%

COC(=O)C(N)CSC(c1ccccc1)(c1ccccc1)c1ccccc1 (stereo not given)
inactive: [1] 45.5% | [2] 77.6% | [4] 44.6% | [6] 55.1% | [8] 31.3% | [9] 53.7%
active: [3] 9.37% | [5] 8.85% | [7] -43.6% | [10] 1.18%

Cc1nn(-c2ccc(Br)cc2)c2nc3[nH]c(=O)[nH]c(=O)c3nc12
inactive: [1] 99% | [2] 103% | [3] 119% | [4] 120% | [5] 108% | [6] 110% | [7] 98.1% | [8] 102% | [9] 100% | [10] 115%

CCN(CC)CCCCCCNc1ccnc2cc(Cl)ccc12
inactive: [1] 83.4% | [2] 108% | [3] 96.2% | [4] 82.6% | [5] 92.9% | [6] 98.8% | [7] 125% | [8] 96.2% | [9] 90.9%
active: [10] 9.2%
